From PubChem BioAssay
Most compounds without a hit are left out; they make up all but 2.2% or so of the library.
IL2 activator: activates IL-2 in a cell-based reporter assay; IL-2 activation reporter assay, cell-based qHTS; stimulated with anti-CD3/CD4/CD28 beads; in transgenic mouse T cells; activation, % (series mostly up to about 46 µM); 360,000 compounds, 0.065% hits; AID 652025; in the data active means activation above about 50%; inconclusive means mostly about 30% to 49%; further: 0% is about no effect
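Unstimulated transgenic mouse T cells, 750 per well, received compound and, after 60 minutes, anti-CD3/anti-CD4 bead plus anti-CD28 stimulation. EGFP and DsRed were quantified after 18 hours.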
mIDH1 inhibitor: inhibitors of human mutant IDH1 R132H. O75874. IDH1-R132H enzyme, NADPH consumption, diaphorase/resazurin fluorescence. Potency, µM (titrated, usually from 76.6 µM), for inactives: top-dose activity change, negative = inhibition, usual class: inhibitors. 390,000 compounds, 0.093% hits. AID 602179; further: potency means the concentration at half of the fitted maximal effect; on the % scale 0 is the no-effect control and ±100 the full control effect; nearly all actives have a fitted effect of over 65% in size
Target sequence (O75874 whole entry R132H, stated change not applied): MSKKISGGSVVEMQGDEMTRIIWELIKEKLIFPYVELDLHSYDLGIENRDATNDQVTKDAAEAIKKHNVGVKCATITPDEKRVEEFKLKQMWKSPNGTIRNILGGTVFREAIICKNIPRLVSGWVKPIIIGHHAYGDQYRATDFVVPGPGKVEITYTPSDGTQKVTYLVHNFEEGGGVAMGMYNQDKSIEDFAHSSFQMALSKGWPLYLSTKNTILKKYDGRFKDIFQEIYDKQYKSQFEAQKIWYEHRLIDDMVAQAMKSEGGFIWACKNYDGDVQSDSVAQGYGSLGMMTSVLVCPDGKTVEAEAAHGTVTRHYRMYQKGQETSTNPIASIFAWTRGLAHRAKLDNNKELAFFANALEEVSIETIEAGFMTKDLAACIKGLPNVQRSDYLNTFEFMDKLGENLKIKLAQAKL
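IDH1-R132H (0.5 ug/mL) preincubated 30 min with compound, then NADPH (0.016 mM) and alpha-KG (2 mM) added; 80 min at RT, pH 7.5. Remaining NADPH coupled via diaphorase/resazurin to fluorescence (540/590 nm); concentration-response curves normalized to no-enzyme control.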
BRCA1 expr up: activators of BRCA1 expression. MCF7-BRCA1-FFLuc reporter, luminescence, 48 h; response scale: scaled: vehicle 0%, 10 µM genistein 100%. Potency, µM (series often up to 46.1 µM), inactives show at the highest dose activation, most hits filed as activators. 380,000 compounds, 1.1% hits. AID 624202; further: potency means the concentration at half of the fitted maximal effect; nearly all actives have a fitted effect of over 80% in size
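Activators of BRCA1 expression were detected as increased firefly luciferase luminescence in engineered MCF7 cells after 48 h compound incubation. Signals were scaled to genistein 10 microM as full activation.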
TrxR1 inh: rat TrxR1 inhibition. O89049. Potency, µM (doses to about 114 µM), for inactives: top-dose activity change, negative = inhibition, hits mostly inhibitors. 390,000 compounds, 1% hits. AID 588453. recombinant rTrxR1, NADPH fluorescence consumption, selenite substrate; further: potency means the concentration at half of the fitted maximal effect; on the % scale 0 is the no-effect control and ±100 the full control effect; nearly all actives have a fitted effect of over 65% in size
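Rat TrxR1 (90 nM in the dispensed reagent) was pre-reduced with 400 uM NADPH for 5 min at room temperature, then incubated with compound for 15 min. After 400 uM selenite was added, NADPH fluorescence (Ex 340/Em 450 nm) was followed for 8 min.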
Giardia kill: kills Giardia lamblia | Giardia lamblia trophozoite viability | activity change, % at 7.66 µM, hits read low | 340,000 compounds, 0.15% hits; in the data active means activity change below about -80%; inconclusive means between about -30% and that limit;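 further: parasites exposed to compound for two days anaerobically before the ATP read; on the % scale 0 is the no-effect control and ±100 the full control effect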
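Killing of trophozoites was scored by loss of ATP luminescence after a 48 hrs anaerobic exposure to compounds at 37 deg C, using 100 cells per well.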
TrxR1 substrate: substrates of rat thioredoxin reductase 1. AID 588456. O89049. purified TrxR1 substrate turnover, NADPH consumption readout. 390,000 compounds, 0.01% hits. Potency, µM (top dose mostly 114 µM), for inactives: at the highest dose activity change, negative = substrate turnover; further: potency means the concentration at half of the fitted maximal effect; on the % scale 0 is the no-effect control and ±100 the full control effect; nearly all actives have a fitted effect of over 50% in size
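Rat TrxR1, dispensed at 90 nM, was prereduced with 400 uM NADPH (final) for 5 min at ~22 deg C, then incubated with compound 15 min before 400 uM selenite. A first-read NADPH fluorescence drop versus no-compound background flagged substrates.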
The depositor's hits bear a star; u = inconclusive; x = no result shown; [ ] = dose if it differs, or a comment. Unless noted, the call rests on the fitted dose curve; in most records, active means well fitted curve in the direction sought with a large enough effect; inconclusive means small, poorly fitted or top-dose-only effect, or another doubt; inactive means no such curve, though single readings can be large; an effect the other way counts as inactive or inconclusive.

SMILES	IL2 activator	mIDH1 inhibitor	BRCA1 expr up	TrxR1 inh	Giardia kill	TrxR1 substrate
O=C(/C=C/c1ccco1)Nc1cccc(C(=O)Nc2ccccc2C(=O)O)c1	-1	13%	0%	11µM*	0	-8%
CCc1ccc(NC(=O)c2cccc(N3CCCS3(=O)=O)c2)cc1	x	3%	x	15%[57.1 µM]	x	2%[57.1 µM]
CC(C)OCCCNC(=O)c1ccc2c(c1)ncn2C1CCCC1	0	-4%	11µM*	8%	-1	-6%
COc1cc(C=Nc2ccccc2C(=O)Nc2ccccc2)cc(OC)c1OC	-2	6%	41%	22µM*	-8	101%
COc1ccc(-c2nc(-c3ccccc3OC)no2)cc1OC	-1	12%	10µM*	-4%	7	-4%
Cc1ccc(NC(=O)CN2C=NS(=O)(=O)c3ccccc32)cc1	x	-3%	x	0%[57.1 µM]	x	-8%[57.1 µM]
O=C(CSc1c[nH]c2ccccc12)N1CCCc2ccccc21	2	7%	-29%	-1%[57.1 µM]	6	11%[57.1 µM]
COc1ccc(NC(=O)c2cccc3c2C(=O)N(C2CCCCC2)C3)cc1	0	-5%	3%	21%	-8	6%
O=C1CC(c2ccc(F)cc2)CC2=C1C(c1ccc([N+](=O)[O-])o1)Nc1ccccc1N2 (stereo not given)	0	0%	-41%	u	-90*	-20%
Brc1ccc(CNc2nc3ccccc3n2CCN2CCCCC2)cc1	-1	2%	-43%	23%	-83*	5%
COc1ccc(C2CC(c3ccc(C)o3)=NN2C(C)=O)cc1 (stereo not given)	1	7%	6.3µM*	-12%	16	-9%
O=C(OCCN1CCOCC1)c1ccc(OCCN2CCOCC2)cc1	1	1%	-3%	8%[57.1 µM]	-7	13%[57.1 µM]
O=c1c(C(c2nnnn2C2CCCCC2)N2CCCCC2)coc2ccc(Cl)cc12 (stereo not given)	-1	5%	7%	28µM*	-2	2%
COc1ccccc1CN1CC(C(=O)N(C)Cc2ccc(C)o2)CCC1=O (stereo not given)	0	-3%	25%	35µM*	11	7%
COc1ccc(N2C(=O)C(CC(=O)Nc3ccc(F)cc3)N(Cc3ccc4c(c3)OCO4)C2=O)cc1 (stereo not given)	x	0%	x	5%	x	-8%
CC(C)(C)c1ccc(-c2nnc(-c3ccccc3NC(=O)c3ccc(F)cc3F)o2)cc1	x	-5%	18%	13%	x	-6%[11.4 µM]
CCCCCCOc1ccc(/C=C/C(=O)N2CCOCC2)cc1OC	8	-2%	5%	5%	4	-5%
CCCOC(=O)c1ccc(NC(=O)C2CCCO2)cc1 (stereo not given)	-2	-6%	11µM*	3%[57.1 µM]	-2	-2%[57.1 µM]
COc1cccc(NC(=O)Nc2cc(C)on2)c1	0	9%	54%	18%	19	4%
Cn1c(-c2cc3ccc(OC(=O)C(C)(C)C)cc3oc2=O)nc2ccccc21	9	14%	u	23%	0	188%
Cc1cc(OCc2cc(C(=O)N(C)CC3CCOCC3)no2)cc(C)c1Cl	-2	-4%	u	2%	5	-11%
NC(=O)c1ccsc1NC(=O)CSc1ccccc1F	-2	4%	11µM*	26%	-1	7%
O=C(COc1ccc(Br)cc1Cl)NC(=O)Nc1ccc2c(c1)OCCO2	-1	3%	11µM*	16%	-20	9%
O=C1C(Cl)=C(NCCN2CCCCC2)C(=O)c2ccccc21	-1	10%	-93%	11µM*	4	4%
O=S(=O)(c1cccc(F)c1)N1CCN(c2nc(-c3cccs3)nc3ccccc23)CC1	x	x	10%	12%	-17	10%
CCN(CC)C(=S)SCC(=O)Nc1ccc(F)cc1	-1	9%	7%	-4%	12	-2%
COc1ccc2nc3ccccc3nc2c1	0	-13%	13µM*	-15%	8	7%
